# Screening results as filed in PubChem BioAssay.
# A selection: hits, their analogues and other compounds. The true share with any hit is near 2.2%.
# MEKK2 WT-MEK5: raises or lowers MEK5 binding to wildtype human MEKK2 PB1 domain; Q9Y2U5; bead flow cytometry, Alexa488-MEK5 binding to MEKK2 WT; actives lie on both sides; binding response (% of control), % at 10 µM; 1.1% of 290,000 active; AID 1531; in the data active = binding response below about 67% or above about 130%
# MEKK2mut PB1 HTS: signal of MEK5 binding to mutant human MEKK2 PB1 domain. AID 1530. bead flow cytometry, Alexa488-MEK5 binding to MEKK2 mutant. 0.35% of 290,000 active. percent response, % at 10 µM; in the data active = percent response above about 24%, passing the limit was not always enough
# VLA-4 inh: inhibition in a human VLA-4 binding assay. inhibition, % (about 7 µM as worked out from the volumes in the protocol). P13612. 0.2% of 330,000 active. VLA-4 expressing cells, ligand binding flow cytometry. AID 2557; in the data active = inhibition above about 50%
# Target sequence (P13612 whole entry, looked up): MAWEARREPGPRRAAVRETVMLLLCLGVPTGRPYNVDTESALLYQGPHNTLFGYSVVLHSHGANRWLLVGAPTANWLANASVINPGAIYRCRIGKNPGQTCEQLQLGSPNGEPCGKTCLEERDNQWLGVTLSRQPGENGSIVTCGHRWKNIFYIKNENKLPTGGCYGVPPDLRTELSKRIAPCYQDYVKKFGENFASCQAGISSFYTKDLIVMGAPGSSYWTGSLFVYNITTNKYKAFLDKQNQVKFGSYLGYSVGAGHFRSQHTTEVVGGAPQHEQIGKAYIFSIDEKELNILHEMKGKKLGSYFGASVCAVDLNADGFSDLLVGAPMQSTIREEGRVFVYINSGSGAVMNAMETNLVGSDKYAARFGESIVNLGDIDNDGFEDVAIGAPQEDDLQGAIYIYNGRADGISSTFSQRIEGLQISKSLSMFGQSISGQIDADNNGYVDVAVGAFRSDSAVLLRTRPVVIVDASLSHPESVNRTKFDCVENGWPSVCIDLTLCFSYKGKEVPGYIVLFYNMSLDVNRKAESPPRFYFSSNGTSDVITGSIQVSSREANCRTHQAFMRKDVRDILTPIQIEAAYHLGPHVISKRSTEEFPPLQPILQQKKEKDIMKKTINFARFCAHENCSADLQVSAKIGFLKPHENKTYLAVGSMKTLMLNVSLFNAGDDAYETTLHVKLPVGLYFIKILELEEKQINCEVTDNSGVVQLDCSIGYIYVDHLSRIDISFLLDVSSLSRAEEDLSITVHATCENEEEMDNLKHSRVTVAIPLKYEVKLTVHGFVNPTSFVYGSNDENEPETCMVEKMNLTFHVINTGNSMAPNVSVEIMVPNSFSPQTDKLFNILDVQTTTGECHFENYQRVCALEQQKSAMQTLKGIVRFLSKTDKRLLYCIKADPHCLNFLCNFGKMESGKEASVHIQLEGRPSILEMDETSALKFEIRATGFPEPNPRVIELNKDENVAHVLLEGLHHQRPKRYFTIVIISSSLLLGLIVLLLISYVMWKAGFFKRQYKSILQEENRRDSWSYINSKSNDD
# MEKK3 PB1 HTS: MEKK3-MEK5 PB1 interaction, increase or decrease. binding response (% of control), % at 10 µM. Q99759. bead-based flow cytometry, Alexa488-MEK5 binding to MEKK3; actives lie on both sides; 0 = blocked by unlabeled MEK5, 100 = vehicle. 1.4% of 290,000 active. AID 1529;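 active = binding response more than 3 SD above or below the average of its plate-row segment, actives on both sides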;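 also: Alexa488 bead fluorescence after subtracting the streptavidin-only scavenger bead signal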
# MEKK2wt confirm: raises or lowers MEK5 binding to wildtype human MEKK2, retest; shares compounds with MEKK3 PB1 HTS; bead flow cytometry, Alexa488-MEK5 binding to MEKK2 WT; actives lie on both sides; binding response (% of control), % at 10 µM; 2.4% of 5,900 active; AID 1892; in the data active = binding response below about 16% or above about 210%; inactive = in between
# MEKK2mut confirm: signal of MEK5 binding to mutant human MEKK2, retest; 2% of 5,900 active; percent response, % at 10 µM; AID 1893; bead flow cytometry, Alexa488-MEK5 binding to MEKK2 mutant; shares compounds with MEKK3 PB1 HTS; in the data active = percent response mostly above about 71%, no sharp cut-off; inactive = mostly below about 38%;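 also: higher means compound restores mutant binding toward wildtype level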
# MEKK3-MEK5 inh: confirmation of inhibitors of MEK5 binding to human MEKK3; bead flow cytometry, Alexa488-MEK5 binding to MEKK3; active compounds read low; binding response (% of control), % at 10 µM; AID 1894; shares compounds with MEKK3 PB1 HTS; 1.8% of 5,900 active;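 active = binding response below 72% of control, or above a set upper limit, though filed actives all read lower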;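 also: 100% = DMSO only wells and 0% = binding blocked by excess unlabeled MEK5; lower values mean stronger disruption of MEK5 binding to MEKK3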
# * marks the source's active call; other numbers are inactive results; i = inactive; x = no result given; [ ] = dose if it differs, or a comment.
SMILES,MEKK2 WT-MEK5,MEKK2mut PB1 HTS,VLA-4 inh,MEKK3 PB1 HTS,MEKK2wt confirm,MEKK2mut confirm,MEKK3-MEK5 inh
C[C@H](NC(=O)[C@H]1N2C(=O)c3ccccc3C2SC1(C)C)C(=O)NCC1CCCO1 (some centres undefined),102,2,35,104,x,x,x
O=C(Cn1cnc([N+](=O)[O-])n1)N/N=C/c1cc(Cl)ccc1O,121,17,12,135*,110,6,106
COc1cc(S(=O)(=O)N2CCOCC2)cc(C(=O)OCC(=O)NCc2ccco2)c1OC,x,x,0,x,x,x,x
COc1cc(C(CCN2CCCC2)c2c(OC)cc(OC)c3c(-c4ccccc4)cc(=O)oc23)cc(OC)c1OC (centres undefined),140*,26*,-5,112,119,11,104
Fc1ccc(C2=NN(c3ccccc3)C(c3ccco3)C2)cc1 (centres undefined),85,-9,30,95,x,x,x
CCOC(=O)CSc1c(-c2ccc(Cl)cc2)[nH]c2ccccc12,109,8,4,155*,103,-4,97
Cc1ccc(CC2S/C(=C(/C#N)C(=O)NCc3ccco3)N(c3ccccc3)C2=O)cc1 (centres undefined),89,-9,8,91,x,x,x
Cc1nn2cnnc2c(C)c1Cc1c(F)cccc1Cl,106,3,20,105,x,x,x
CCOc1ccc2[nH]c(=S)[nH]c2c1,104,-2,20,105,x,x,x
CCC1SC(CC)C(=O)N(CC(=O)Nc2ccc3c(c2)OCO3)C1=O (centres undefined),102,0,6,133*,109,3,102
O=C(COC(=O)c1ccc(O)cc1)Nc1ccc2c(c1)OCO2,x,x,22,x,x,x,x
CN(C)S(=O)(=O)c1cccc(NC(=O)c2ccc(NS(=O)(=O)c3cccs3)cc2)c1,x,x,12,x,x,x,x
COC(=O)CCC(=O)OC1(C)C(=O)C2=CN(CCCOC(C)C)C(c3ccc(OC)cc3)=CC2=C(Br)C1=O (centres undefined),-8.0*[inhibitor],1,-29,90,95,-4,93
COc1cccc(NC(=O)c2ccnc(N3CCC(C(=O)NCc4ccccc4OC)CC3)c2)c1,105,1,11,100,x,x,x
Cn1c(SCC(=O)NCc2ccco2)nnc1C1CCCC1,103,0,3,100,x,x,x
CCN1CCC(C(N)=O)CC1,0.0*[inhibitor],-35,15,0.0*[inhibitor],100,5,105
Cn1c2c(c3ccccc31)CCN1CCC[C@]21c1ccccc1,109,6,6,105,x,x,x
C#CCOCCOCCOCCNc1nc(N2CCN(C(=O)[C@H](CCC(=O)O)n3cc(C(N)CO)nn3)CC2)nc(N2CCN(C(=O)[C@H](Cc3cc4ccccc4[nH]3)n3cc(C(N)[C@H](C)CC)nn3)CC2)n1 (some centres undefined),156*,27,13,103,275*,110*,114
CCOC(=O)c1cn[nH]c1NC(=S)Nc1ccc(OC)cc1,62,-21,2,50*[inhibitor],106,-1,106
COc1ccc(/C(C)=N\NS(=O)(=O)c2ccccc2)cc1OC,110,1,-13,132*,99,-1,105
O=C(CSc1nccn1-c1ccccc1)NO,70,51*,5,33*[inhibitor],105,1,98
COc1cc(OC)cc(-c2c(-c3cccs3)c3cc(-c4ccc5[nH]ccc5c4)ccc3n2C)c1,x,x,0,x,x,x,x
OC(c1cc(-c2ccc(C(F)(F)F)cc2)nc(C(F)(F)F)c1)C1CCCCN1 (centres undefined),165*,57*,23,111,153,32,103
CCCOC(=O)c1ccc(OCC(O)CN2CCN(C(=O)c3ccccc3)CC2)cc1 (centres undefined),115,27*,19,109,101,1,105
Cc1ccccc1OCC(O)CN1CCN(CCN2C(=O)c3cccc4cccc(c34)C2=O)CC1 (centres undefined),111,1,1,137*,132,15,106
SMILES,MEKK2 WT-MEK5,MEKK2mut PB1 HTS,VLA-4 inh,MEKK3 PB1 HTS,MEKK2wt confirm,MEKK2mut confirm,MEKK3-MEK5 inh
CC[C@@]1(C(=O)OC)N[C@H](CN(C)C(=O)COc2ccccc2)[C@@H]2C(=O)N(Cc3ccccc3)C(=O)[C@@H]21,x,x,25,x,x,x,x
COc1ccc(Cn2c(SCc3cc(C)ccc3C)nc3cc(OC)c(OC)cc3c2=N)cc1,174*,38,12,107,205,57,101
CCOC(=O)c1sc(NC(C)=O)nc1-c1ccccc1,-2.0*[inhibitor],-20,3,1.0*[inhibitor],95,-4,95
O=C(C[n+]1cn(C(F)F)c2ccccc21)c1ccc(OC(F)F)cc1,83,-3,12,97,x,x,x
Cc1[nH]c(=O)c(S(=O)(=O)c2ccccc2)c(C)c1Cl,106,10,10,107,x,x,x
CCCN1C2CCCC1CC(NC(=O)NC1CCCCC1)C2 (centres undefined),2.0*[inhibitor],-14,12,2.0*[inhibitor],101,2,100
CCOc1ccc(NC(=O)CC2C(=O)N(CC)C(=S)N2CCN2CCOCC2)cc1 (centres undefined),103,0,1,103,x,x,x
Cc1ccc(SCCc2cc[n+](CC(=O)c3ccccc3)cc2)cc1,143*,-3,2,101,153,36,96
Cc1ccc(-c2nc(C(=O)NCCCN(C)C)cc3c2[nH]c2ccccc23)cc1,146*,21,8,103,156,42,109
COc1ccc(/C=N\NC(=O)CNC(=O)C(c2ccccc2)c2ccccc2)cc1[N+](=O)[O-],104,0,5,143*,98,-6,101
Cc1nc(CN2CCOCC2)cc(=O)[nH]1,2.0*[inhibitor],-16,21,2.0*[inhibitor],102,3,101
CC[N+]1=C(C)C(C)(C)c2cc(C)ccc21,77,-3,i,100,x,x,x
Cc1cc(C)n(CC(=O)N2CCCC(C(=O)c3cccc(OC(C)C)c3)C2)n1 (centres undefined),102,0,-13,102,x,x,x
O=C(Nc1cccc(-c2cccc(Cl)c2)c1)C1CCN(Cc2ccc(CO)o2)CC1,153*,22,14,105,126,23,109
NC(=O)c1ccc(-n2nnnc2SCC(=O)Nc2ccccc2)cc1,104,2,-3,105,x,x,x
